# High-throughput results deposited in PubChem by National Center for Advancing Translational Sciences (NCATS).
# Rows were chosen to be rich in hits. Some 13% of all compounds tested hit in one or more screens of this group.
# G9a block = qHTS Assay for Inhibitors of Histone Lysine Methyltransferase G9a | G9a H3K9 monomethylation, AlphaScreen, 2 h | AID 504332, 2011 | Potency, µM (highest dose often 102 µM), without a hit: at the highest dose activity, negative = inhibition, most hits filed as inhibitors | actives 8.8% (n = 350,000); also: potency is read from the fitted curve at half-maximal effect; % is scaled to controls: 0 for no effect and ±100 for the full control effect; nearly all actives have a fitted effect of over 75% in size
# Target sequence (Q96KQ7 913-1193 limits assumed): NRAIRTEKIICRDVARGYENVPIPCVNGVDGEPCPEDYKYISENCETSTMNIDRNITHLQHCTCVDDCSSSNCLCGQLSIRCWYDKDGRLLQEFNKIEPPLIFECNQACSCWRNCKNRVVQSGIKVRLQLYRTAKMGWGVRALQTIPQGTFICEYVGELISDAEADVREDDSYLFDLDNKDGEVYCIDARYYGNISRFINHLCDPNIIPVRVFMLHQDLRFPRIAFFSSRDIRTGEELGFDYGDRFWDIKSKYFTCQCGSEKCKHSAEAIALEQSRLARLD
#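 Step 1: enzyme (final 20 nM) with compound, 15 min RT. Step 2: substrate peptide 500 nM and SAM 20 uM, 2 h RT. Step 3: anti-H3K9me1 antibody and AlphaScreen beads, 10 min, then plate read.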
# JMJD2E inh = qHTS Assay for Inhibitors of Human Jumonji Domain Containing 2E (JMJD2E). Potency, µM (top dose mostly 57.1 µM), for inactives: top-dose activity change, negative = inhibition, hits mostly inhibitors. actives 1.6% (n = 230,000). JMJD2E catalytic domain, FDH-coupled NADH fluorescence (FDH is formaldehyde dehydrogenase);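 also: potency is read from the fitted curve at half-maximal effect; 0% = wells with enzyme and -100% = buffer wells without enzyme; nearly all actives have a fitted effect of over 50% in size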
# Lamin A splicing = qHTS Assay for Modulators of Lamin A Splicing; Potency, µM (top dose mostly 46.1 µM), without a hit: at the highest dose ratio change, negative = inhibition, most hits filed as inhibitors; AID 1487, 2009; actives 0.01% (n = 200,000); HeLa LMNA splicing GFP/RFP minigene ratio, 48 h; active = well fitted inhibition curve with a large enough effect in the signal ratio, with a control signal flat, not every such curve was filed as active; inconclusive = small, poorly fitted or top-dose-only effect, or effect the other way, or a change in a side signal; the % refers to the signal ratio; also: potency is read from the fitted curve at half-maximal effect; % is scaled to controls: 0 for no effect and ±100 for the full control effect
#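 S3 HeLa cells stably expressing lamin A-EGFP splicing minigene plus DsRed2, 600 cells/well, 48 h compound exposure at 37C. Laser-scanning cytometry; analysed as GFP (500-530 nm)/RFP (575-640 nm) total intensity ratio; 0.5% DMSO vehicle.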
# Sfp PPTase inh = qHTS Assay for Inhibitors of Bacillus subtilis Sfp phosphopantetheinyl transferase (PPTase) | actives 3.5% (n = 310,000) | 4'-phosphopantetheinyl transferase ffp (Bacillus subtilis), Q9F4F7 | Biochemical Sfp PPTase activity, qHTS | Potency, µM, inactives show largest response in the series, negative = inhibition, hits mostly inhibitors;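 also: the enzyme is Sfp with the accession as filed and its product quenches rhodamine fluorescence; potency is read from the fitted curve at half-maximal effect; 0% = enzyme reaction without inhibitor and -100% = no enzyme wells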
#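 Compounds were incubated with enzyme (final 15 nM) for 15 min at room temperature before substrate addition started the reaction. Fluorescence at 525 nm excitation, 598 nm emission was recorded immediately and after 30 minutes.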
# miR-21 act = qHTS Assay for Modulators of miRNAs and/orActivators of miR-21. AID 2288, 2010. Potency, µM (titrated, usually from 38.3 µM), inactives show top-dose activity change, positive = activation, hits mostly activators. 340,000 tested, under 10 active. HeLa miR-21 FLuc reporter, luciferase, 48 h;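 also: % of control where 0% means no effect; miR-21 action dims this reporter so a rising signal means less miR-21 action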
#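 HeLa cells endogenously expressing miR-21, stably carrying CMV-driven firefly luciferase with a downstream miR-21 binding site, 2000 cells/well. Titrations up to approximately 40 uM, 48 hours; luciferase luminescence read.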
# ALDH1A1 block = qHTS Assay for Inhibitors of Aldehyde Dehydrogenase 1 (ALDH1A1); Aldehyde dehydrogenase 1A1 (Homo sapiens), P00352; Purified ALDH1A1, NADH fluorescence, propionaldehyde substrate; Potency, µM (series often up to 75.3 µM), for the others: at the highest dose activity, negative = inhibition, most hits filed as inhibitors; actives 7.3% (n = 220,000); active = well fitted inhibition curve with a large enough effect, not every such curve was filed as active; inconclusive = small, poorly fitted or top-dose-only effect, or another doubt; inactive = no such curve, though single readings can be large or run the other way;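 also: potency is read from the fitted curve at half-maximal effect; plate controls were no enzyme wells and a reference inhibitor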
# Target sequence (P00352 whole entry, looked up): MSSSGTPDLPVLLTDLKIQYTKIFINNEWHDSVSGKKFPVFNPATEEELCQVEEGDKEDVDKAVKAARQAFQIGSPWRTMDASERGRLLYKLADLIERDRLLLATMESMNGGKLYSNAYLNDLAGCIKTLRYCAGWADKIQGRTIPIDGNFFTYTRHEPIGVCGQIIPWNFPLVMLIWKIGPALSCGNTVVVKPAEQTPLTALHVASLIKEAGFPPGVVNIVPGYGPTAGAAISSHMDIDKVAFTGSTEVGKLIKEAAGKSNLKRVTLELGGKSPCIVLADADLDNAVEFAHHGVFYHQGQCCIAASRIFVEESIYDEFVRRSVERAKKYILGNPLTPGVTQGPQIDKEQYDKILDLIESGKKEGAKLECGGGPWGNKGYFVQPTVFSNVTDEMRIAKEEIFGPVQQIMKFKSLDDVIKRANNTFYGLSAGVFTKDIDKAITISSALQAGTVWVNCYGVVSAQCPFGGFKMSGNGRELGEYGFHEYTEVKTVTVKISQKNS
# * = called active by the depositor; ? = inconclusive; / = not tested or not shown; [ ] = remark or other dose. Unless noted, calls follow the shape of the dose curve; as a rule, active = well fitted curve in the direction sought with a large enough effect; inconclusive = small, poorly fitted or top-dose-only effect, or another doubt; inactive = no such curve, though single readings can be large; an effect the other way counts as inactive or inconclusive.
SMILES,G9a block,JMJD2E inh,Lamin A splicing,Sfp PPTase inh,miR-21 act,ALDH1A1 block
O=C(O)c1cnn2c1C(=O)N(Cc1cccs1)CC2,39.8µM*,-0.3%,/,7.7%,6.7%,-3.3%
CN(C)c1ccc(CNS(=O)(=O)c2csc(C(N)=O)c2)cc1,50.1µM*,/,/,6.8%,6.6%,/
COC(=O)[C@@]1(Cc2ccccc2)[C@H]2c3cc(C(=O)N4CCCC4)n(CCN4CNCC4=O)c3C[C@H]2CN1C(=O)c1ccccc1,/,-6.5%,/,8.1%,/,-4.4%
NC(CSCc1ccccc1Cl)C(=O)O (stereo not drawn),35.5µM*,-4.2%,/,?,-2.0%,?
Cc1ccc(S(=O)(=O)N2CCN(Cc3ccc4c(c3)OCO4)CC2)cc1,9.9%[59 µM],/,/,/,-1.9%,/
C=CCn1c(SCC(=O)c2cccs2)nnc1-c1cccc(OC)c1,?,1.0%,2.6%,-29.9%,-12.4%,?
CNC[C@@H](O)[C@@H](O)[C@H](O)[C@H](O)CO,13.5%[59 µM],/,2.8%,26.1%,/,/
O=C(O)CCSc1ccc([N+](=O)[O-])cc1[N+](=O)[O-],?,-11.7%,-15.6%[9.22 µM],44.7µM*,1.4%,?
CC1CCc2nc3ccc(S(=O)(=O)N4CCC(C(=O)NC5CCCC5)CC4)cc3c(C(=O)O)c2C1 (stereo not drawn),44.7µM*,-22.1%,-2.8%,-4.6%,0.7%,39.8µM*
Oc1ccc2c(c1)c1c3n2CCNC3CCC1 (stereo not drawn),?,/,/,14.7%,1.4%,/
CCOCCCn1c(SCC(=O)Nc2ccccc2Cl)nc2c(oc3ccccc32)c1=O,2.1%[59 µM],/,/,/,4.3%,/
CCOC(=O)c1cc(C#N)c(SCC(=O)c2cc(C#N)c(SC)nc2C)[nH]c1=O,50.1µM*,-28.0%,9.7%,31.6µM*,-4.8%,1.26µM*
Cc1nc2nc(SCC(=O)O)nn2c(C)c1Cc1c(F)cccc1Cl,11.2µM*,-7.6%,-7.7%[46 µM],11.6%,-2.0%,-5.5%
C[C@@]12CC[C@@H]3[C@H](CCC4=CC(=O)CC[C@]43C)[C@@H]1CC[C@@H]2C(=O)COS(=O)(=O)c1ccc(Br)cc1,/,/,/,/,/,3.55µM*
O=C(NCc1ccc2c(c1)CCN2C(=O)c1ccc(F)cc1)c1ccc(Br)o1,-26.5%[59 µM],/,?,/,?,/
CCC(C)NC(=O)Cn1ccc2cc(S(=O)(=O)N3CCCCC3)ccc21 (stereo not drawn),-11.5%[59 µM],/,2.0%[46 µM],/,1.9%,/
S=c1[nH]cnc2scc(-c3ccc(Cl)cc3)c12,44.7µM*,0.5%,/,-19.6%,19.4%,/
Cc1ccc(-n2c(CC#N)n[nH]c2=S)c(C)c1,22.4µM*,2.2%,/,-28.9%,-3.5%,/
COc1ccc(CNc2ccc(Br)cc2)cc1,129.3%,-13.3%,/,56.2µM*,-37.0%,7.7%
Oc1ccc(-n2nnnc2SCc2ccccc2Br)cc1,/,/,/,9.9%,6.8%,/
COc1ccc(CN2COc3ccc4c(oc(=O)c5ccccc54)c3C2)cc1OC,0.794µM*,/,/,/,-0.2%,/
COc1ccc(CN2CCc3c(c(=O)n4ncc(C(=O)N5CCN(c6ccccc6F)CC5)c4n3C)C2)cc1,-9.8%[59 µM],/,-5.3%[46 µM],/,7.7%,/
C=CCn1c(-c2ccncc2)n[nH]c1=S,/,3.7%,12.1%[46 µM],-23.1%,0.2%,-1.3%
COc1ccc(Cn2c(SCc3ccc(C(=O)NCc4cccs4)cc3)nc3cccnc32)cc1,-30.4%[59 µM],/,/,/,17.2%,/
COc1ccccc1N1CCN(/N=C\c2ccc(C)o2)CC1,?,-2.7%,5.2%,79.4µM*,-57.1%,?
SMILES,G9a block,JMJD2E inh,Lamin A splicing,Sfp PPTase inh,miR-21 act,ALDH1A1 block
CC(=O)N1CCc2cc(CNS(=O)(=O)c3ccc(Br)s3)ccc21,-0.8%[59 µM],/,?,/,-21.8%,/
CC(=O)Nc1sc(N/N=C/c2ccc(N(C)C)cc2)nc1-c1ccc(C)cc1,8.91µM*,?,/,13.4%,-42.1%,/
Cc1ccc(S(=O)(=O)Nc2cccc(C(=O)NCCCN3CCCC3=O)c2)cc1F,-2.1%,/,/,/,/,/
Cc1ccc(S(=O)(=O)Nc2cccc(C(=O)N3CCC(C(N)=O)CC3)c2)cc1,12.0%[2.33 µM],/,/,/,/,/
CC1CCN(C(=O)C2CCN(C(=O)c3cc4sccc4n3Cc3ccc(F)cc3)CC2)CC1,?,-0.7%,?,7.7%,19.1%,14.1µM*
O=C1C(NS(=O)(=O)c2cccs2)=C(N2CCN(c3cccc(Cl)c3)CC2)C(=O)c2ccccc21,?,-17.5%,?,-5.7%,-2.5%,3.16µM*
COc1ccc(/C=C2\CCCC3C2=NC(=S)NC3c2ccc(OC)cc2)cc1 (stereo not drawn),?,?,?,-47.1%,19.0%,8.91µM*
CN(C)CCCN(C(=O)CCc1ccccc1)c1nc2ccc(F)cc2s1,?,0.8%,-7.2%,-13.2%,-1.5%,-2.5%
CC(c1ccc(F)cc1)n1cc(C(=O)NCc2ccccn2)nn1 (stereo not drawn),8.4%,24.2%,/,-1.6%,1.6%,3.0%
O=c1c(-c2cccs2)nc2cncnc2n1-c1ccccc1,-19.2%[0.501 µM],/,2.3%,7.7%,/,?
CCOC(=O)c1c(C)[nH]c(C(=O)COC(=O)c2cc(C)oc2C)c1C,-44.3%[12.7 µM],/,/,/,/,/
O=C(Nc1ccccc1)c1cc([N+](=O)[O-])ccc1Cl,43.4%[12.7 µM],-4.1%,?,-15.5%,7.9%,-7.8%
CCOc1ccc(Nc2n[nH]c(=S)s2)cc1,-149.6%,-29.1%,-5.6%,-24.9%,-51.6%,1.26µM*
CC(=O)Nc1cc2c(cc1Br)OCCO2,-5.5%[12.7 µM],9.0%,14.6%,15.5%,-0.5%,7.4%
CCOc1cc(/C=N\Nc2nc(-c3ccc(C)cc3)c(NC(C)=O)s2)ccc1O,31.6µM*,-25.1%,/,-10.6%,5.5%,/
CCCN(CCC)c1cc(C)nc2nc(-c3ccc(Cl)cc3)nn12,5.0%[59 µM],/,/,/,-0.4%,/
